Test results reported in the supplement of paper PMC3334620.
Over roughly 33,000 sequences, “E-score (-0.5 to 0.5)” has its median near -8e-05; the highest 2% begin near 0.23. The sample as a whole holds a higher share of the highest values than the screen did.

Target: T1, Nrg2 (UniProt P38082)
T1 sequence: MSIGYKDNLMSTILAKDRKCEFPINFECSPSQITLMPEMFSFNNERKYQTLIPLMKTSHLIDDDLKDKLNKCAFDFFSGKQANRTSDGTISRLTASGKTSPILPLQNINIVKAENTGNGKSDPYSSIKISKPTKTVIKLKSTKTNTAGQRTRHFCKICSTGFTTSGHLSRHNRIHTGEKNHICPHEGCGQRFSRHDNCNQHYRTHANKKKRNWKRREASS
Test: PBM E-score (8-mer binding enrichment) (E-score (-0.5 to 0.5)); higher = stronger / more preferred TF binding
Details: protein concentration: 100 nM; construct: GST-full length
Description: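 Universal 'all 10-mer' protein binding microarrays (Agilent AMADID 015681) probed with GST-tagged S. cerevisiae TFs (full-length or DBD) made by in vitro transcription/translation (PURExpress), about 100-200 nM. Bound TF was detected with fluorescent anti-GST. Each ungapped 8-mer (which stands for itself and its reverse complement) is scored by the PBM enrichment score (E-score), a modified Wilcoxon-Mann-Whitney statistic from -0.5 to +0.5, computed with the Universal PBM Analysis Suite. Scale: above 0.35 generally sequence-specific binding.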

Sequence	PBM E-score
CGCTTGAA	0.263
AATCAGGG	0.0765
ACAAGAGC	0.0831
CTAGTCAC	-0.122
CTCGCGAC	0.192
ACCTACGG	-0.376
ATCGTGCA	0.0864
AAGTGAGC	-0.0445
AACAAGTA	-0.0255
GTTAGCGA	-0.131
AACCTGGA	-0.00995
ACCGCGCC	0.00956
AAGCCACC	-0.198
CCTAACTC	-0.0633
GCTAGCAA	-0.0969
GGATAGTA	0.177
ATGGGTCC	0.0519
ATGGGTTA	0.0918
TCAGAGCA	-0.0393
CTATATAA	0.0499
ATCGTGCG	0.272
ACTTTAAA	0.0738

Sequence	PBM E-score
TAAATGCA	0.275
AATTAATA	0.303
ACAACGGA	0.242
ATCCGTAA	-0.136
CGGTTTGC	-0.0375
ACCCTGAT	0.249
GGCTTCTA	-0.075
CTACTATC	0.247
AATTAGTA	0.23
CAATTATG	0.0379
CTCGATTA	0.251
CTAAGAGA	-0.0214
CCATGCAG	0.155
CCCGCGCG	0.178
CAGGGGCC	0.191
CCGCGGGC	0.0924
GTCACGCA	0.0867
AGCGTCGG	-0.0319
AAGAGAAG	-0.0556
CAACCCTC	0.0136
ATAGTAGA	0.102
CTAATAAA	0.259

Sequence	PBM E-score
CACGGCGA	0.0616
AGATCAAA	0.0337
AGTCCAAC	0.0694
CATTGGTA	0.0651
GCCCTGAA	0.22
ACCAACAA	0.245
GACCCCTA	0.151
CTAAGGAA	0.0506
CAGATCAG	0.194
ATACCCTG	0.295
ATTTTCTC	0.106
CGGGTAAG	-0.13
CTTAACGA	0.123
GCAGTGCA	-0.0476
CTTTAATA	0.125
AATCGCCA	0.0545
GAGAGAAC	-0.0345
ATATCATA	0.174
CGGAGCAA	0.0265
AAAACTAA	0.234
CGCTTACG	-0.284
AGATCAAC	0.07

Sequence	PBM E-score
ATCCCTCG	0.0848
AGTAGTTG	0.253
CTTATTCA	-0.00255
GAGGTCCA	-0.0725
AACCCGCC	0.00993
AATAGTTC	0.0571
GTTATTAA	0.182
GAAGCCTC	-0.146
AAATAATA	0.203
CGAGGAAC	0.269
GAACACTA	0.0307
GCATTAAA	0.136
ATTCAGGG	0.367
ATATACAA	0.237
AGATGGCA	0.0923
AGGGCCCG	0.0729
ATACAGGA	-0.00019
CATCGAAA	0.0505
CTCCTGAC	0.0802
ACGGTCGC	-0.131
